Consider 25 molecules from PubChem BioAssay (Tox21).

For assay [1], the target named is Acetylcholinesterase (Homo sapiens) (UniProt P22303). The experiment in a line: Acetylcholinesterase (AChE) small molecule antagonists: enzyme-based qHTS assay (AID 1347397; calls by dose curve; note: nearly all actives have a fitted effect of over 55% in size; note: potency is the fitted concentration of half-maximal effect). Conditions: Potency: AChE enzyme activity inhibition. An outline of the steps: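 Recombinant human AChE, dispensed at 50 mU/mL, was preincubated with Tox21 10K compounds or DMSO vehicle for 30 min at room temperature. DTNB plus acetylthiocholine was then added, and thiocholine was measured colorimetrically after a further 10 min.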

Assay [2] shares this target. The experiment in a line: Acetylcholinesterase (AChE) small molecule antagonists: fluorescence cell-based qHTS assay (AID 1347398; calls by dose curve; note: nearly all actives have a fitted effect of over 50% in size; note: potency is the fitted concentration of half-maximal effect). As to conditions: Potency: AChE activity. The gist of the method: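 Human SH-SY5Y cells were plated overnight at 37 C, exposed to compound for 30 min at 37 C, 5% CO2, then given acetylthiocholine plus Thiolite Green for 40 min at room temperature; thiocholine fluorescence (Ex/Em 490/520 nm) reports endogenous AChE activity.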

Assay [3] has the same target. The experiment in a line: Acetylcholinesterase (AChE) small molecule antagonists: enzyme-based qHTS assay with human liver microsomes (AID 1347399; calls by dose curve; note: nearly all actives have a fitted effect of over 60% in size). As to conditions: Potency: qHTS inhibition. The gist of the method: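 Recombinant human AChE (50 mU/mL in the enzyme mix) and human liver microsomes (0.25 mg/mL final) were preincubated with compound and NADPH (0.25 mg/mL final) for 30 min at 37 C. Acetylthiocholine/DTNB was then added; thiocholine was read colorimetrically after 10 min at room temperature.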

Assay [4] deals with Cytochrome P450 2C19 (Homo sapiens) (UniProt P33261). Description: Cytochrome P450 Family 2 Subfamily C Member 19 (CYP2C19) small molecule antagonists: luciferase reporter qHTS assay (AID 1671197). Note: nearly all actives have a fitted effect of over 65% in size. Note: potency is the fitted concentration of half-maximal effect. The gist of the method: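 First, compounds are pinned into enzyme-substrate mix and held 10 min at room temperature. Second, NADPH regeneration solution is added and plates incubate 1 h at 37C. Third, detection reagent is added and luminescence read after 20 min.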

The target in assay [5] is Cytochrome P450 2C9 (Homo sapiens) (UniProt P11712). Description: Cytochrome P450 Family 2 Subfamily C Member 9 (CYP2C9) small molecule antagonists: luciferase reporter qHTS assay (AID 1671198). Note: nearly all actives have a fitted effect of over 50% in size. Note: potency is the fitted concentration of half-maximal effect. An outline of the steps:
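CYP2C9 activity was measured with a P450-Glo proluciferin substrate. Enzyme–substrate mix was held with compound for 10 min at room temperature, then NADPH regeneration solution was added for 1 h at 37C. Luciferin product was read as luminescence.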

The target in assay [6] is Cytochrome P450 3A4 (Homo sapiens) (UniProt P08684). The experiment in a line: Cytochrome P450 Family 3 Subfamily A Member 4 (CYP3A4) small molecule antagonists: luciferase reporter qHTS assay (AID 1671201). Note: nearly all actives have a fitted effect of over 50% in size. Note: potency is the fitted concentration of half-maximal effect. The gist of the method:
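Proluciferin-to-luciferin conversion by CYP3A4, NADPH-regenerated, 1 h RT; luminescence read as RLU. Ketoconazole as control.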

The target in assay [7] is Cytochrome P450 1A2 (Homo sapiens) (UniProt P05177). Description: Cytochrome P450 Family 1 Subfamily A Member 2 (CYP1A2) small molecule antagonists: luciferase reporter qHTS assay (AID 1671199). Note: nearly all actives have a fitted effect of over 50% in size. Note: potency is the fitted concentration of half-maximal effect. An outline of the steps: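 Human CYP1A2 activity measured with a P450-Glo proluciferin substrate; compounds in DMSO preincubated 10 min at room temperature with enzyme-substrate mix, then NADPH regeneration system added for 1 h. Luciferin detection reagent, 20 min, luminescence read.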

Assay [8] deals with Voltage-gated inwardly rectifying potassium channel KCNH2 (Homo sapiens) (UniProt Q12809). Description: Human Ether-a-go-go-Related Gene (hERG) channel small molecule antagonists: fluorescence cell-based qHTS assay (AID 1671200). Note: nearly all actives have a fitted effect of over 50% in size. Note: potency is the fitted concentration of half-maximal effect. An outline of the steps: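 Kinetic two-minute fluorescence traces, sampled at 1 s, were collected following thallium stimulus of U2OS cells (1000 per well) that had been cultured overnight at 37 C and loaded with FluxOR II.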

For assay [9], the target named is Cytochrome P450 2D6 (Homo sapiens) (UniProt P10635). Description: Cytochrome P450 Family 2 Subfamily D Member 6 (CYP2D6) small molecule antagonists: luciferase reporter qHTS assay (AID 1671196). Note: nearly all actives have a fitted effect of over 50% in size. Note: potency is the fitted concentration of half-maximal effect. The gist of the method: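 CYP2D6 enzyme–substrate mix was held with compound for 10 min at room temperature, then NADPH regeneration solution was added and the reaction ran 1 h at room temperature. Luciferin product was detected by luminescence after 20 min with detection reagent.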

Records with an inconclusive call do not appear. The source made the active and inactive calls. Unless noted, calls come from the whole dose curve; as a rule, active = well fitted curve in the direction sought with a large enough effect in the repeat runs; inconclusive = weak or mixed curves; inactive = no such curve, though single readings can be large; an effect the other way counts as inactive or inconclusive.

Sequence of Cytochrome P450 3A4 (Homo sapiens) (P08684 whole entry, looked up): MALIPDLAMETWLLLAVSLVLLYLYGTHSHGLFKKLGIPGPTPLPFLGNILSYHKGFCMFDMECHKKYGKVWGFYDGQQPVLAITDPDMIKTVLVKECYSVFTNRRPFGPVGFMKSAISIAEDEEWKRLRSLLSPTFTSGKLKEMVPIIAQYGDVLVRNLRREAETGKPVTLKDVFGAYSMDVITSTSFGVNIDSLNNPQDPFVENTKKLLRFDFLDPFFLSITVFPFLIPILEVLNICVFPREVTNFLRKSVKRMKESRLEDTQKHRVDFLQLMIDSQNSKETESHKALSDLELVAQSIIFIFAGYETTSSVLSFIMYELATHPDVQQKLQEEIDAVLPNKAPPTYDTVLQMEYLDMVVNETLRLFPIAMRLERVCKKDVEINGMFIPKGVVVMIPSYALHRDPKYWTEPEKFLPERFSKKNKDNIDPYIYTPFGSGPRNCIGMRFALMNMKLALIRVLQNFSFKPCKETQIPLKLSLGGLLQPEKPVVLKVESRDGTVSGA
Sequence of Cytochrome P450 2C19 (Homo sapiens) (P33261 whole entry, looked up): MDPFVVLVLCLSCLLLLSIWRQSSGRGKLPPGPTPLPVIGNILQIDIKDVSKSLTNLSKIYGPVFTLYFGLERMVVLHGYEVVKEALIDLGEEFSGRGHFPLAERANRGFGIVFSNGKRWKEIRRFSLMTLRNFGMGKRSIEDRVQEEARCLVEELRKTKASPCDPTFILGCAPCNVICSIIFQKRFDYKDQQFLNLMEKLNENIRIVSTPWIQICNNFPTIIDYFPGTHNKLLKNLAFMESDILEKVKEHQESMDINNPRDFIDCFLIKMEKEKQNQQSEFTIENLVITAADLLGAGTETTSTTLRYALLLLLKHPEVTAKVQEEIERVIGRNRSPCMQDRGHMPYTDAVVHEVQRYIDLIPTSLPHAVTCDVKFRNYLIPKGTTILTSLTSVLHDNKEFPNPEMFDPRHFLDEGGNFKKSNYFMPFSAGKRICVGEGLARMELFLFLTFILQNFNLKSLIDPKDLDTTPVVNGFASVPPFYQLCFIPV
Sequence of Cytochrome P450 2D6 (Homo sapiens) (P10635 whole entry, looked up): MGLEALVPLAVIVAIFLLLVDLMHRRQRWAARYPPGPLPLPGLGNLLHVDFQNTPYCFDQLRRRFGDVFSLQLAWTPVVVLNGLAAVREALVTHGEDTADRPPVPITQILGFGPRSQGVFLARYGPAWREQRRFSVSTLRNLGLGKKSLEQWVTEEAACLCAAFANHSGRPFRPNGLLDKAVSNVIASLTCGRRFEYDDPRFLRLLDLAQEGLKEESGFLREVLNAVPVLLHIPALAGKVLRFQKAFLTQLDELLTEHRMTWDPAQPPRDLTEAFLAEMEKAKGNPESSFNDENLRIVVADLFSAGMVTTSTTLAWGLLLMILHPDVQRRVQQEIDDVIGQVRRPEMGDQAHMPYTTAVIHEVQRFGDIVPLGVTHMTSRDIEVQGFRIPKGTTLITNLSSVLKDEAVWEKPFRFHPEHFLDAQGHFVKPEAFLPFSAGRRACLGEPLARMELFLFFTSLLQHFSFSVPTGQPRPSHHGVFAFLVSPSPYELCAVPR
Sequence of Acetylcholinesterase (Homo sapiens) (P22303 whole entry, looked up): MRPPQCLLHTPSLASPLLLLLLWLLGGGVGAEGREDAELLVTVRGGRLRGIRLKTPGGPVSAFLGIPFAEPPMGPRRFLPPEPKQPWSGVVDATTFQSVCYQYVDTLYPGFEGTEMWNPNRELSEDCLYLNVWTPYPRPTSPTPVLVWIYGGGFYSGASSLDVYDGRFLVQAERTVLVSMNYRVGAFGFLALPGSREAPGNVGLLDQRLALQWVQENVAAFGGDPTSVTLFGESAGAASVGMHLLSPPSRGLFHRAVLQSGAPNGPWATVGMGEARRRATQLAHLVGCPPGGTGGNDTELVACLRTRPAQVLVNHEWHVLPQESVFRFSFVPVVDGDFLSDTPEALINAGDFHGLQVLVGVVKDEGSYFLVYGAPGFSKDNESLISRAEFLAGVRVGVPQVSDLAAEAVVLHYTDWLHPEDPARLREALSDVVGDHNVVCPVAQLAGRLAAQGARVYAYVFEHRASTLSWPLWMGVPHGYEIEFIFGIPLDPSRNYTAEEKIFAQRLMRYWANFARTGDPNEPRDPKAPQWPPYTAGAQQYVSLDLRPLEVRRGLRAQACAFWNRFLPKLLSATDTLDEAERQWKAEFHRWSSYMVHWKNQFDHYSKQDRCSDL
Sequence of Cytochrome P450 2C9 (Homo sapiens) (P11712 whole entry, looked up): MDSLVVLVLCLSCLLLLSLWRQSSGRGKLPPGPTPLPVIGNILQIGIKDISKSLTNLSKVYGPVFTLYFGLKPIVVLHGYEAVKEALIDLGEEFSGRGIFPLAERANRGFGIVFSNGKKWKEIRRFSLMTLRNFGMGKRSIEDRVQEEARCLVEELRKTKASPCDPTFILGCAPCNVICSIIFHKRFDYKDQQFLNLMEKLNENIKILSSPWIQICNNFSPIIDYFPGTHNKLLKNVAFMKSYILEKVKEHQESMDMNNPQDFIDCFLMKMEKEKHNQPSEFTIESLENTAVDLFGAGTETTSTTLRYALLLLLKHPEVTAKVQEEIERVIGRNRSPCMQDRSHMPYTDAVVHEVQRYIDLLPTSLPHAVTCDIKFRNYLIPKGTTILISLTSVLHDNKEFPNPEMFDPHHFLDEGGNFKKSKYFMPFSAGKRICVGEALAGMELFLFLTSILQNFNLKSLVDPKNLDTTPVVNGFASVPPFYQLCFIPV
Sequence of Cytochrome P450 1A2 (Homo sapiens) (P05177 whole entry, looked up): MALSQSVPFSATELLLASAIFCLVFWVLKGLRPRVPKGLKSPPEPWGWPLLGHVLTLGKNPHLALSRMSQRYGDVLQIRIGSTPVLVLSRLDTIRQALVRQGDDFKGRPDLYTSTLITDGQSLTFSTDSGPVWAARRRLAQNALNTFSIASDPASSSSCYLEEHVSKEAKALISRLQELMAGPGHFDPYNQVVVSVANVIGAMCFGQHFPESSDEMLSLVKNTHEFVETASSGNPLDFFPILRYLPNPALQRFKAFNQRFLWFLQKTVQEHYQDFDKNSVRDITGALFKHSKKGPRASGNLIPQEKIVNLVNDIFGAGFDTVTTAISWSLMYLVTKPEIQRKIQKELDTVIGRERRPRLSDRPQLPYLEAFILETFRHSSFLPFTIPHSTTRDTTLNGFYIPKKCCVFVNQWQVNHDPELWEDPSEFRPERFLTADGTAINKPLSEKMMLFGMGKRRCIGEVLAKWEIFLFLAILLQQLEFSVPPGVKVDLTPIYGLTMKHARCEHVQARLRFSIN
Sequence of Voltage-gated inwardly rectifying potassium channel KCNH2 (Homo sapiens) (Q12809 whole entry, looked up): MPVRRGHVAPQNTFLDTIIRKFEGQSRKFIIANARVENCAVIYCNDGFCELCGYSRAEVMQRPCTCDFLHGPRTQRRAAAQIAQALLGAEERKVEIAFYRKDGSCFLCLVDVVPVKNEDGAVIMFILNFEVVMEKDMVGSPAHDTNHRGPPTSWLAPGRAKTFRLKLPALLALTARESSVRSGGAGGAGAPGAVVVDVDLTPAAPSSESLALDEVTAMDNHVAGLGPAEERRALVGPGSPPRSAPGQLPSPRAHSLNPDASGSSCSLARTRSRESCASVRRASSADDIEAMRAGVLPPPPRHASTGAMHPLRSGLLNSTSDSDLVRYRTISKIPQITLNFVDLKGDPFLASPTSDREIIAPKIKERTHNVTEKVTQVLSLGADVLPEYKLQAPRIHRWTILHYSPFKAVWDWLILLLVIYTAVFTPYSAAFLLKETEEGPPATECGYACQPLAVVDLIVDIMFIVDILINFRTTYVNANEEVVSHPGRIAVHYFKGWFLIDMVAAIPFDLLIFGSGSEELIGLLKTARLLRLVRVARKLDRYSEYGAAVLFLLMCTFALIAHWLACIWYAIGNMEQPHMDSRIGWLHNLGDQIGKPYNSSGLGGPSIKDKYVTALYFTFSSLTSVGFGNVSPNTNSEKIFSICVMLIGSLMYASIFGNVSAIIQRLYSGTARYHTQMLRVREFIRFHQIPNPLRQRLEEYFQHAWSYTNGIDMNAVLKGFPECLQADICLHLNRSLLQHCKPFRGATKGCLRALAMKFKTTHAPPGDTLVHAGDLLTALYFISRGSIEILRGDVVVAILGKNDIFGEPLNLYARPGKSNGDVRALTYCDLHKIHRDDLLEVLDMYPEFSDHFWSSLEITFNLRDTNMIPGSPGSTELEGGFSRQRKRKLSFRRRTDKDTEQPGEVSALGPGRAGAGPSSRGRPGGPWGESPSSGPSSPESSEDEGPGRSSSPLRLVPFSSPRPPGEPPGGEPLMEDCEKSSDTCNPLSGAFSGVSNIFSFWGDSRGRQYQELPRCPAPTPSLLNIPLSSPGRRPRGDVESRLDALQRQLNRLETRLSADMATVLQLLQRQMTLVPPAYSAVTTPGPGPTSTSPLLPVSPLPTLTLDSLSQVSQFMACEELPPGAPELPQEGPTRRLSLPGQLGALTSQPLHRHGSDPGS

Take `Oc1ccc(C2(c3ccc(O)cc3)CCCCC2)cc1`: the Potency entry in assay [1], in assay [2] and in [3] was “inactive” each time. Moreover, the results for the Potency in assay [4], in assay [5] and in [6] were 37.8 µM (active), 33.7 µM (active) and 23.9 µM (active), respectively.
Consider `COP(N)(=S)OC`, for which the Potency result in assay [1], in [2], in assay [3], in [5], in assay [7] and in [8] was “inactive” in each case.
Regarding `CCN`, the Potency result in [1], in [2], in assay [3], in [4], in [5] and in assay [8] was “inactive” throughout. Moreover, the Potency result in assay [6] is “inactive”.
For the molecule `O=S(=O)(c1ccc(Cl)cc1)c1ccc(Cl)cc1`, the Potency entry in [1], in assay [2] and in assay [3] was “inactive” each time. In addition, the results for the Potency in assay [7] and in assay [8] were 34 µM (active) and 47.7 µM (active), respectively.
As for `CN(CCCC(=O)c1cccnc1)N=O`, the Potency entry in assay [1], in assay [2], in [3], in assay [4], in [5] and in assay [8] was “inactive” throughout. Besides, the Potency in [6] was 17.8 µM (active).
Take `CCS(=O)(=O)c1cccnc1S(=O)(=O)NC(=O)Nc1nc(OC)cc(OC)n1`: the Potency result in assay [1], in assay [2], in assay [3] and in assay [8] was “inactive” each time.
`CSCCCN=C=S`: the Potency entry in assay [1], in assay [2], in assay [3] and in assay [7] was “inactive” each time. In [4], the Potency was 71 µM (active).
With `Oc1ccc(I)cc1`, the Potency result in assay [1], in assay [2], in assay [3], in [8] and in assay [6] was “inactive” in each case. The Potency is 71 µM (active) in assay [5] and 39.9 µM (active) in assay [7].
Take `c1cc[c]([Sb]([c]2ccccc2)[c]2ccccc2)cc1`: the Potency entry in assay [1], in [2], in [9] and in [7] was “inactive” throughout. Further, the Potency in assay [4] and in [5] was 17.8 µM (active) each time.
On to `CCCOCC(=Nc1ccc(Cl)cc1C(F)(F)F)n1ccnc1`, for which the Potency entry in assay [1], in assay [2] and in assay [3] was “inactive” in each case. Also, the Potency in assay [4] is 0.71 µM (active); in [7], 8.94 µM (active); in assay [8], 48.9 µM (active); in assay [6], 0.283 µM (active).
`Nc1ccccc1C(=O)Oc1ccc2ccccc2c1`: the Potency entry in [1], in assay [2] and in assay [3] was “inactive” throughout. In addition, the values for the Potency in assay [5] and in assay [7] were 20 µM (active) and 14.2 µM (active), respectively.
Turning to `O=C(CBr)c1ccc(O)cc1`, the Potency entry in [1], in assay [2], in assay [3], in assay [5], in assay [8] and in assay [6] was “inactive” in each case. For the same molecule, in assay [7], the Potency is 31.7 µM (active).
`O=C(Cl)c1ccc(Cl)cc1`: the Potency entry in [1], in [2], in assay [3], in [7], in [8] and in [6] was “inactive” in each case.
For `CCOP(=S)(OCC)SCCS(=O)(=O)CC`, the Potency in assay [1] was 71 µM (active); in assay [2], 35.6 µM (active); in assay [9], 2.24 µM (active); in assay [4], 0.1 µM (active); in [5], 0.894 µM (active); in [7], 35.6 µM (active). The Potency entry in [8] was “inactive”.
With `O=c1[nH]c2ccccc2n1C1CCN(CCCC(c2ccc(F)cc2)c2ccc(F)cc2)CC1`, the Potency entry in assay [1], in [2], in [3], in [7] and in assay [6] was “inactive” each time.
For the molecule `COC(=O)N(C(=O)N1CO[C@@]2(C(=O)OC)Cc3cc(Cl)ccc3C2=N1)c1ccc(OC(F)(F)F)cc1`, the Potency result in assay [1], in [2], in assay [3] and in assay [8] was “inactive” in each case. Also, the Potency in assay [4] was 0.154 µM (active); in assay [5] it was 2.73 µM (active); in assay [6], 2.44 µM (active).
As for `c1ccc2c(c1)[nH]c1cnccc12`, the Potency entry in assay [1], in assay [3] and in assay [8] was “inactive” throughout. Moreover, the results for the Potency in assay [9], in assay [4] and in assay [7] were 7.11 µM (active), 31.8 µM (active) and 7.98 µM (active), respectively.
As for `CCC(C)c1cc(C(C)(C)C)cc(-n2nc3ccccc3n2)c1O` (centres undefined), the Potency result in assay [1], in assay [2], in [9], in [4], in [8] and in [6] was “inactive” each time.
As for `COc1ccc(OC)c(C=O)c1`, the Potency result in assay [1], in [2], in assay [9], in assay [8] and in assay [6] was “inactive” each time. Moreover, in assay [7], the Potency was 28.3 µM (active).
As to `Cc1cc(C(F)(C(F)(F)F)C(F)(F)F)ccc1NC(=O)c1cccc(I)c1C(=O)NC(C)(C)CS(C)(=O)=O`, the Potency entry in assay [1], in assay [2], in assay [4], in assay [7] and in assay [8] was “inactive” in each case. The Potency was 4.51 µM (active) in [9], 20.1 µM (active) in [5] and 2.01 µM (active) in [6].
For the molecule `C=CC(=O)N(C)C`, the Potency entry in [1], in assay [3], in assay [9], in [4], in [5] and in assay [7] was “inactive” in each case. Moreover, the Potency entry in assay [8] and in [6] was “inactive” each time.
As to `C[C@]12CC[C@@H]3c4ccc(OC(=O)N(CCCl)CCCl)cc4CC[C@H]3[C@@H]1CC[C@@H]2O`, the Potency entry in [1], in [2], in assay [9], in [4], in assay [5] and in [7] was “inactive” each time. Besides, the Potency entry in [8] and in assay [6] was “inactive” each time.
Regarding `CC1CCC(C(C)C)C(OC(=O)c2ccccc2N)C1` (centres undefined), the Potency result in assay [1], in [2] and in assay [6] was “inactive” in each case. Also, the Potency in assay [4] is 1.11 µM (active); in [7] it was 12.4 µM (active); in [8] it was 43 µM (active).
Regarding `O=C1c2ccccc2C(=O)C1C(=O)C(c1ccccc1)c1ccc(Cl)cc1` (centres undefined), the Potency result in assay [1], in assay [2], in [8] and in assay [6] was “inactive” throughout. Moreover, the Potency in [4] was 17.8 µM (active); in [5] it was 0.0252 µM (active); in [7], 20 µM (active).
As to `CCOC(=O)CC(=O)CCl`, the Potency entry in assay [1], in assay [3], in assay [9], in assay [4], in [5] and in assay [8] was “inactive” each time. Also, the Potency result in assay [6] is “inactive”.
